We go through 18 compounds from PubChem BioAssay (NCATS).

A short description of test [1]: qHTS assay to identify small molecule inhibitors of chordoma cells - UCH-2 (AID 1259356). Also: series mostly up to about 46 µM; % is scaled to controls: 0 for no effect and ±100 for the full control effect. Background: In qHTS, concentration-response curves come from the screen itself.
The nature of test [2]: NS1 protein of Zika virus - qHTS assay to identify small molecule inhibitors in human HEK 293 cells (AID 1347053).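 Also: series mostly up to about 46 µM; plate controls were infected untreated cells for no effect and uninfected cells for full effect; nearly all actives have a fitted effect of over 55% in size.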 The method, boiled down:
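Inhibition of NS1 expression was scored in HEK 293 cells given compound 1 h ahead of MR766 virus (MOI = 0.5). Following 24 h at 37 C, two anti-NS1 antibodies generated a TR-FRET signal, scaled between uninfected and infected controls.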

Test [3] is described as follows: qHTS of pediatric cancer cell lines to identify multiple opportunities for drug repurposing: Primary screen for TC32 cells (AID 1347089). Also: nearly all actives have a fitted effect of over 60% in size. Also: potency is read from the fitted curve at half-maximal effect. The method, boiled down:
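qHTS, TC32, 48 h drug treatment, CellTiter-Glo luminescence as a proxy for metabolically active cells; primary top concentration 46 µM (MIPE 11-pt, NPC 8-pt); confirmatory 11-pt.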

The nature of test [4]: qHTS of pediatric cancer cell lines to identify multiple opportunities for drug repurposing: Primary screen for DAOY cells (AID 1347090). Also: nearly all actives have a fitted effect of over 55% in size. Also: potency is read from the fitted curve at half-maximal effect.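 As to activity change, negative = cytotoxic: series mostly up to about 46 µM; plate controls were DMSO for no effect and bortezomib for full effect.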 A digest of the protocol:
(§1)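 Viability measured as metabolically active cells via CellTiter-Glo luminescence following 48 hours of compound exposure, 11-point dilutions in confirmatory testing. 500-1,000 cells/well plated 5 hours before dosing; controls were DMSO and 2.3 µM bortezomib.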

A short description of test [5]: qHTS of pediatric cancer cell lines to identify multiple opportunities for drug repurposing: Primary screen for SJ-GBM2 cells (AID 1347091). Also: potency is read from the fitted curve at half-maximal effect.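 As to activity change, negative = cytotoxic: plate controls were DMSO neutral control for no effect and bortezomib for full effect.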 A digest of the protocol: as §1
Test [6] is described as follows: P-glycoprotein substrates identified in KB-8-5-11 adenocarcinoma cell line, qHTS therapeutic library screen (AID 1346987). Also: nearly all actives have a fitted effect of over 65% in size. A digest of the protocol: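 P-gp-mediated resistance screen: KB-8-5-11 cells treated 72 h with compounds in dose-response. CellTiter-Glo viability.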
Test [7] is described as follows: Natriuretic polypeptide receptor (hNpr1) antagonism - Pilot counterscreen GloSensor control cell line (AID 1347045; calls by dose curve; also: series mostly up to about 38 µM; % is scaled to controls: 0 for no effect and ±100 for the full control effect). A digest of the protocol:
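This counterscreen uses HEK293 cells expressing the GIP/pGS-40F cGMP biosensor. Compound-treated cells are challenged with 50 uM sodium nitroprusside, and the luciferase signal is compared before and after stimulation.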

Test [8] deals with Atrial natriuretic peptide receptor 1 (Homo sapiens) (UniProt P16066). Nature of the test: Natriuretic polypeptide receptor (hNpr1) antagonism - Pilot screen (AID 1347049; calls by dose curve;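 also: agonist-evoked cGMP luminescence read 20 min after hNppA addition; series mostly up to about 58 µM; % is scaled to controls: 0 for no effect and ±100 for the full control effect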). A digest of the protocol:
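HEK293 cells expressing hNpr1 and GloSensor cGMP luciferase, 1500/well, loaded with 2% GloSensor reagent 2 h, compound 30 min at room temperature; luminescence read before and 20 min after 0.1 nM hNppA stimulation.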

In test [9] the target is Atrial natriuretic peptide receptor 2 (Homo sapiens) (UniProt P20594). Nature of the test: Natriuretic polypeptide receptor (hNpr2) antagonism - Pilot subtype selectivity assay (AID 1347050; calls by dose curve; also: potency is read from the fitted curve at half-maximal effect). A digest of the protocol: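 HEK293 cells expressing hNpr2 and a GloSensor cGMP luciferase sensor, 1500/well, preloaded 2 h with 2% GloSensor reagent, compound 30 min, then 1 nM hNppC for 20 min. Antagonism from luminescence after versus baseline pre-read; LOPAC in 1:5 titrations.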

The target in test [10] is T1, Tyrosine-protein phosphatase non-receptor type substrate 1 (Homo sapiens) + Leukocyte surface antigen CD47 (Homo sapiens) (UniProt P78324+Q08722). Nature of the test: CD47-SIRPalpha protein protein interaction - LANCE assay qHTS validation (AID 1347057; active = well fitted curve in the direction sought with a large enough effect in the signal ratio, with a control signal flat, not every such curve was filed as active; the % refers to the signal ratio; also: series mostly up to about 38 µM; 0% is about no effect). A digest of the protocol: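 First, His-tagged CD47 and Eu-labelled anti-His antibody met the compound for 30 min; next, site-specifically biotinylated SIRPalpha was added for 30 min; finally streptavidin-APC was added before reading the TR-FRET ratio.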
For orientation: In TR-FRET formats the signal depends on donor and acceptor labels being close together.

Test [11] has as its target T1, Tyrosine-protein phosphatase non-receptor type substrate 1 (Homo sapiens) + Leukocyte surface antigen CD47 (Homo sapiens). Nature of the test: CD47-SIRPalpha protein protein interaction - HTRF assay qHTS validation (AID 1347058; active = well fitted curve in the direction sought with a large enough effect in the signal ratio, not every such curve was filed as active; the % refers to the signal ratio;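 also: recombinant soluble extracellular CD47 with His tag and biotinylated SIRPalpha domains; series mostly up to about 38 µM; 0% is about no effect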). The method, boiled down:
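TR-FRET read (Ch1/Ch2 ratio) of soluble extracellular CD47 and Avi-biotinylated SIRPalpha domains in PBS pH 7.4 with 0.05% IGEPAL; 7-point compound titration. Sequential 30 min room-temperature steps; non-biotinylated SIRPalpha as control inhibitor.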

Test [12] has the same target. The experiment in a line: CD47-SIRPalpha protein protein interaction - Alpha assay qHTS validation (AID 1347059).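 Also: bead proximity luminescence from CD47 binding SIRPalpha after compound preincubation with SIRPalpha; % is scaled to controls: 0 for no effect and ±100 for the full control effect.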 The method, boiled down: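 Biotinylated Avi-tagged SIRPalpha (25 nM) preincubated 30 min with compound, then His-tagged CD47 (12.5 nM) added 30 min; AlphaScreen with Ni-NTA acceptor and streptavidin donor beads. PBS pH 7.4, 0.05% IGEPAL, room temperature; 7-point titrations.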

The target in test [13] is Parathyroid hormone/parathyroid hormone-related peptide receptor (Homo sapiens) (UniProt Q03431). The experiment in a line: qHTS for PTHR1 Agonists: Optimization Screen against the NCGC LOPAC library (AID 1347079).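 Also: GloSensor cAMP luminescence in HEK-293 GP2 cells expressing human PTHR1 with IBMX; 0% is about no effect.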 A digest of the protocol:
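Compounds were tested across a qHTS titration. PTHR1-expressing GP2 cells report cAMP rises via GloSensor luminescence after 1 hr compound exposure at 37C with IBMX present.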

A number with no mark means an inactive call. Results filed as inconclusive are left out. Calls of active or inactive are those of the source. Unless noted, calls follow the shape of the dose curve; as a rule, active = well fitted curve in the direction sought with a large enough effect; inconclusive = small, poorly fitted or top-dose-only effect, or another doubt; inactive = no such curve, though single readings can be large; an effect the other way counts as inactive or inconclusive.

Chain of Parathyroid hormone/parathyroid hormone-related peptide receptor (Homo sapiens) (Q03431 whole entry, looked up): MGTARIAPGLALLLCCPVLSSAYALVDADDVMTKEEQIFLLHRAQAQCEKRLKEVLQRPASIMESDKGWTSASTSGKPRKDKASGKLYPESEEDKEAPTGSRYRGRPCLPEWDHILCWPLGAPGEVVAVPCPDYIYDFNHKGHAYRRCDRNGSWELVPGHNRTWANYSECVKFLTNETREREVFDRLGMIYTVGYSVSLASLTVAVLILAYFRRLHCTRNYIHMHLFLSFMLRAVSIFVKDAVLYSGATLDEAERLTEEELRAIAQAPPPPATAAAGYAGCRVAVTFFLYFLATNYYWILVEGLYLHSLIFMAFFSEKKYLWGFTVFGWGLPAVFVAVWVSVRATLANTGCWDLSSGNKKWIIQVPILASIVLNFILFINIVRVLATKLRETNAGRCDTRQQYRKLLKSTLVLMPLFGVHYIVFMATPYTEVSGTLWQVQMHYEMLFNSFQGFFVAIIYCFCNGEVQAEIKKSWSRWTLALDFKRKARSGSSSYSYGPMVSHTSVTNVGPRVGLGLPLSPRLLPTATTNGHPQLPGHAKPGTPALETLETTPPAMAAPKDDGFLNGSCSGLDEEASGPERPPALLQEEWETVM
Chain of Atrial natriuretic peptide receptor 1 (Homo sapiens) (P16066 whole entry, looked up): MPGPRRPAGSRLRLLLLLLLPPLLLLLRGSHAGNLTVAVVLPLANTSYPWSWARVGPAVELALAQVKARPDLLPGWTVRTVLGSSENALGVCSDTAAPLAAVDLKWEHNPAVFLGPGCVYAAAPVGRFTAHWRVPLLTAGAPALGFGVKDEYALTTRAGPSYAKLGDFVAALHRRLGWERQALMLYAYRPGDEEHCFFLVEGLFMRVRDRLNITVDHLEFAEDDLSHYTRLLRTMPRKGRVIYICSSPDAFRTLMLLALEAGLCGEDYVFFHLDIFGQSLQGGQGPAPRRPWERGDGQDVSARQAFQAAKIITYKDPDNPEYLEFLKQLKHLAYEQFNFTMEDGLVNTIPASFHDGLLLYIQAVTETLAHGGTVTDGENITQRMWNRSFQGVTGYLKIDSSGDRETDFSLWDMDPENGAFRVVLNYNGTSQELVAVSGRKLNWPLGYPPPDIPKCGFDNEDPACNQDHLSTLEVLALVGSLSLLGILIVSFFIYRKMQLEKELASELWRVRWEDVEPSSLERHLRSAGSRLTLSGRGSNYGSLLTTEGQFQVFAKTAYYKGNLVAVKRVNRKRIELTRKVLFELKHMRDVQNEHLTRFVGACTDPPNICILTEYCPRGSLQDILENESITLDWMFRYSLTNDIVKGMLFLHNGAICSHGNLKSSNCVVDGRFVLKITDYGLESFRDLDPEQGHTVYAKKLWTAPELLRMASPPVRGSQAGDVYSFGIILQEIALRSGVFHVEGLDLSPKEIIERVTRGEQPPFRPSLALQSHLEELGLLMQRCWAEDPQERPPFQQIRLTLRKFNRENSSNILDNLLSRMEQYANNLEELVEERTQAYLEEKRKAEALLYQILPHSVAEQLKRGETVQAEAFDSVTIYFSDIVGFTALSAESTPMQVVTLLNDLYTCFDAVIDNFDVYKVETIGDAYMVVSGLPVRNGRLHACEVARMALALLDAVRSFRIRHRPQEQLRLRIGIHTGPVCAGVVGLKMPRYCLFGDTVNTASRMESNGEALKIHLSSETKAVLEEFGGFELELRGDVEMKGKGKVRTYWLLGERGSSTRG
Chain of Atrial natriuretic peptide receptor 2 (Homo sapiens) (P20594 whole entry, looked up): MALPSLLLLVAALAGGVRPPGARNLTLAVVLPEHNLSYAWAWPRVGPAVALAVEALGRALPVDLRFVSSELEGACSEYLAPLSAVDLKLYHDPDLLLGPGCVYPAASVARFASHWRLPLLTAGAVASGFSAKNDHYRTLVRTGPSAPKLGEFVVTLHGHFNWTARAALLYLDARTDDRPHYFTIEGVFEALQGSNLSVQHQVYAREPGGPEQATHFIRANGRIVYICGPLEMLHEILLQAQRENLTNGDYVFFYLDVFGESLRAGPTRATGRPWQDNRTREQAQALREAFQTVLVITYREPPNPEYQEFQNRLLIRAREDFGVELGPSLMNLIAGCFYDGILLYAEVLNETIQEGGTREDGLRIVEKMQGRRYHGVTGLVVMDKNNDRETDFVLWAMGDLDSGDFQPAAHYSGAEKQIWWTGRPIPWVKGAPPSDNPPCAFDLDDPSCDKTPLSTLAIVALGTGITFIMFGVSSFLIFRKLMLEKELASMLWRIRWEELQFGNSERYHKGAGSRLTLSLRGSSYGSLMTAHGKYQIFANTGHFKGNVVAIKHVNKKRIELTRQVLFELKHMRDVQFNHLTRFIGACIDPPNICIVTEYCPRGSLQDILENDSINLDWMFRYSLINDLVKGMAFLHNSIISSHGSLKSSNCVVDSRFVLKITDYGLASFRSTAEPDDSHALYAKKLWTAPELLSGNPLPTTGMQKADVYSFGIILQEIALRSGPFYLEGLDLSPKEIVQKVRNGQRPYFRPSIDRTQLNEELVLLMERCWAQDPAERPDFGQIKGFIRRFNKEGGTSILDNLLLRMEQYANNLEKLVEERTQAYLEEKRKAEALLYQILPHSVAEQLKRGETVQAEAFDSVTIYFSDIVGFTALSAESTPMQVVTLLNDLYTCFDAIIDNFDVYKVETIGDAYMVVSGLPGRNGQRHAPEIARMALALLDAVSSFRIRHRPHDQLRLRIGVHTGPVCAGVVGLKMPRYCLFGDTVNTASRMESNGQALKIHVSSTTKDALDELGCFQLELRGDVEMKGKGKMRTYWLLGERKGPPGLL
T1 sequence (P78324 whole entry, looked up): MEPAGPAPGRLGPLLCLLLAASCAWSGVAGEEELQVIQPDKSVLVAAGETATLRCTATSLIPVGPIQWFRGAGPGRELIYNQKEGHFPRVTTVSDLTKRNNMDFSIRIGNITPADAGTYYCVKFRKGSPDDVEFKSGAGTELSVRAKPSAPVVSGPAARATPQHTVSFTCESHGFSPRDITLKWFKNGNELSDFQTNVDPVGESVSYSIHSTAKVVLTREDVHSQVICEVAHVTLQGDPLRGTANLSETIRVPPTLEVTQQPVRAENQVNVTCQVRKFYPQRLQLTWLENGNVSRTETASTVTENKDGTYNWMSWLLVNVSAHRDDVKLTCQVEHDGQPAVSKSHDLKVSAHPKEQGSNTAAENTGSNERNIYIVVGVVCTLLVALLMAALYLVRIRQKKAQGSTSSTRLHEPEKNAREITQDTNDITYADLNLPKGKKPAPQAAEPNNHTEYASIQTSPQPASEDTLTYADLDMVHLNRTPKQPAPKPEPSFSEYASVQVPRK
T1 sequence (Q08722 whole entry, looked up): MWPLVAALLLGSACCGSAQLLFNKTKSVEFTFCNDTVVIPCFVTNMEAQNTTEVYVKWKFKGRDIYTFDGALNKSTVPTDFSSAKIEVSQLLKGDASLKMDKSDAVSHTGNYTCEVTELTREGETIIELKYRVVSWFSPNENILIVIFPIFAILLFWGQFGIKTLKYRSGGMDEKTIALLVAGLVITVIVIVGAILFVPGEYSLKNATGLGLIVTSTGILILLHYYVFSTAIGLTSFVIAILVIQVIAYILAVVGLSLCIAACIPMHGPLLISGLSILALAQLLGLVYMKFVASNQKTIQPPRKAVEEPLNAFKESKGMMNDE

Take `O=c1[nH]c(=O)c2[nH]c(=O)[nH]c2[nH]1`: in test [1], the compound was classed as inactive. The activity change, negative = inhibition in test [2] is -8.7% [at 9.2 µM]. For the same compound, the activity change, negative = cytotoxic in [3] was -9.56% [at 9.17 µM]; in [4], -3.8% [at 9.22 µM]; in test [5], 1.34% [at 9.22 µM].
In the case of `CC(C)C(=O)c1c(C(C)C)nn2ccccc12`, the Potency result in test [6], in [9], in test [2], in [13], in test [3] and in test [4] was “inactive” in each case. For the same compound, the Potency result in test [5] was “inactive”. Moreover, the result in [7], in test [8], in [10], in test [11] and in [12] was inactive.
For `CC(C)NC[C@H](O)c1ccc(O)c(O)c1`, the call in [7], in test [8], in test [10], in test [11] and in test [12] was inactive. Further, the Potency entry in test [9] and in test [2] was “inactive” each time.
For `CC(C)(C)[C@]1(O)CCN2C[C@H]3c4ccccc4CCc4cccc(c43)[C@@H]2C1`, the result in test [7], in test [8], in test [10], in test [11] and in test [12] was inactive. The Potency result in test [9], in test [2] and in [13] was “inactive” in each case.
For `CNCCC(Oc1ccc(C(F)(F)F)cc1)c1ccccc1` (stereo unspecified), in test [1], the call was inactive. The Potency result in [2], in test [13] and in [3] was “inactive” throughout.
As to `CCN(CC)CCOC(=O)C1(C2CCCCC2)CCCCC1`, the compound was called inactive in [7], in test [8], in [10], in test [11] and in test [12]. The Potency entry in [9], in test [2], in test [13], in test [3] and in test [4] was “inactive” throughout.
For `CC[C@H]1CN2CCc3cc(OC)c(OC)cc3[C@@H]2C[C@@H]1C[C@H]1NCCc2cc(OC)c(OC)cc21`, the call in test [7], in [8], in test [10], in test [11] and in [12] was inactive. Moreover, the Potency result in test [9], in [2] and in [13] was “inactive” each time. Also, the Potency in test [3] was 0.333 µM (active); in test [4], 1.06 µM (active); in test [5] it was 0.237 µM (active).
For `Cc1c(O)cccc1C(=O)N[C@@H](CSc1ccccc1)[C@H](O)CN1C[C@H]2CCCC[C@H]2C[C@H]1C(=O)NC(C)(C)C`, the result in [1], in test [10], in [11] and in [12] was inactive. Also, in [2], the Potency entry is “inactive”. Further, in test [5], the Potency was 21.1 µM (active).
`CC(C)c1c(C(=O)Nc2ccccc2)c(-c2ccccc2)c(-c2ccc(F)cc2)n1CC[C@@H](O)C[C@@H](O)CC(=O)O`: in test [2], the Potency entry was “inactive”. Also, the result in test [10], in test [11] and in test [12] was inactive. For the same compound, the Potency in test [4] was 4.22 µM (active); in [5], 11.9 µM (active).
In the case of `NC(N)=NCCC[C@H](N)C(=O)O`, the Potency entry in test [6], in test [9], in [2] and in test [13] was “inactive” throughout. In addition, the call in test [8] was inactive. Also, the activity change, negative = cytotoxic in test [3] was 3.73% [at 4.81 µM]; in [4], -2.71% [at 4.84 µM]; in [5] it was 11.2% [at 4.84 µM].
Take `C[C@]12CC[C@@H]3c4ccc(O)cc4CC[C@H]3[C@@H]1CCC2=O`: the outcome in test [7], in [8], in test [10], in [11] and in test [12] was inactive. Moreover, the Potency entry in [9], in [2], in test [13], in test [3], in test [4] and in test [5] was “inactive” throughout.
`Nc1cc(=O)[nH]c(N)n1`: the Potency result in test [6], in [9], in [2], in test [13], in test [3] and in test [4] was “inactive” each time. Besides, the Potency entry in test [5] is “inactive”. Further, the compound was classed as inactive in test [8], in test [10] and in test [12].
As to `CC(C)(C)c1onc(OCP(=O)(O)O)c1CC(N)C(=O)O` (stereo unspecified), the call in [7], in test [8], in [10] and in test [12] was inactive. Also, the Potency entry in test [9], in test [2] and in test [13] was “inactive” throughout.
For the compound `OCCN1CCN(CCCN2c3ccccc3Sc3ccc(Cl)cc32)CC1`, the outcome in [1] and in test [8] was inactive. In addition, the values for the Potency in test [9] and in test [5] were 16.5 µM (active) and 21.1 µM (active), respectively. Moreover, the Potency result in [13] is “inactive”.
`CC/C=C(\C(=O)N[C@@H]1C(=O)N2C(C(=O)OCOC(=O)C(C)(C)C)=C(COC(N)=O)CS[C@H]12)c1csc(N)n1`: the Potency entry in [6], in test [2], in [4] and in test [5] was “inactive” each time.
For `CC(C)(C(=O)O)c1ccc(C(O)CCCN2CCC(C(O)(c3ccccc3)c3ccccc3)CC2)cc1` (stereo unspecified), the Potency result in [6], in test [2], in [13], in test [3], in [4] and in [5] was “inactive” each time.
`CC1=C(CC(=O)O)c2cc(F)ccc2/C1=C\c1ccc(S(C)(=O)=O)cc1`: the Potency entry in [6], in test [9], in [2], in test [13], in test [3] and in [4] was “inactive” each time. Moreover, in [5], the Potency result was “inactive”. In addition, the outcome in test [7], in test [8], in [10] and in test [12] was inactive.
Turning to `CC(=O)OCC(=O)[C@@]1(O)CC[C@H]2[C@@H]3CCC4=CC(=O)CC[C@]4(C)[C@H]3C(=O)C[C@@]21C`, the compound was called inactive in [7], in [8], in test [10], in test [11] and in test [12]. Further, the Potency result in [9], in test [2], in test [13], in test [4] and in [5] was “inactive” each time.
